In PubChem BioAssay AID463173 (ICCB-Longwood Screening Facility, Harvard Medical School, 2010):
Several values for one entry are separate records, joined by “and”; a condition that tells them apart may be missing. Identical values can stand only once. Among all 52,000 compounds or so, about 1,700 (3.3%) were called active. Cut-off read from the data, not from the text of the source: active = survival mostly below about 52% (no sharp cut-off); inactive = mostly above about 56%. Shown is part of a subset that was picked to be rich in actives. Some compounds were tested as several samples or in several runs, with calls that do not always agree.

test system: Wild type; test: S. aureus survival, RN4220 and DeltatarO strains – OD600, teichoic acid synthesis inhibitors, primary screen (AID 463173); conditions: S. aureus RN4220 wild type/DeltatarO growth, OD600, 18 h, stronger effect = lower value, screened at 18.75 µg/mL (by protocol)

| Compound | survival |
| --- | --- |
| COc1cccc(-c2nc(CSCC(=O)NCCc3ccc(Cl)cc3)c(C)o2)c1 | -1% (active) |
| O=S(=O)(Nc1ccccc1C(F)(F)F)c1ccc(N2CCCCS2(=O)=O)cc1 | 136% (inactive) |
| CCc1ccccc1N(CC)C(=O)c1cc2c(s1)-c1ccccc1SC2 | -1% (active) |
| O=C(C1CCN(c2ncnc3c2nc2n3CCCCC2)CC1)N1CCN(c2ccccc2F)CC1 | 82% (inactive) |
| CCOC(=O)CNC(=O)c1cc2c(=O)oc3ccccc3c2s1 | 146% (inactive) |
| Cc1cc(C)cc(OCCCn2c(CCNC(=O)C3CCCCC3)nc3ccccc32)c1 | 27% (active) |
| Cc1nn(-c2ccccc2)c2sc(C(=O)Nc3ccc(Br)cc3)cc12 | 52% (inactive) |
| Cc1nc2cc(C(F)(F)F)ccc2n1C1CCN(C(=O)C2CC2)CC1 | 95% (inactive) |
| Cc1nnc(N2C(=O)c3oc4ccccc4c(=O)c3C2c2ccc(C(C)(C)C)cc2)s1 (centres undefined) | 129% (inactive) |
| Cc1nc(SCC(=O)OC(C)(C)C)c2c3c(sc2n1)CCCC3 | 15% (active) |
| CC1CCN(S(=O)(=O)c2ccc(S(=O)(=O)N3CCCN(Cc4ccccc4)C3)cc2)CC1 | 107% (inactive) |
| Cc1nc2nc(SCC(=O)NCc3ccccc3)nn2c(C)c1Cc1ccccc1Cl | 128% (inactive) |
| COC(=O)CCN(C(=O)c1c(C)oc2ncnc(N3CCOCC3)c12)c1ccccc1 | 0% (active) |
| Cc1ccc(NC(=O)CSc2nc3ccccc3n2CC(=O)N(C)C2CCCCC2)cc1C | 78% (inactive) |
| CCc1ccccc1NC(=O)c1cc(S(=O)(=O)N2CCCC2)cn1C | 84% (inactive) |
| CCN(CC)S(=O)(=O)N1CCN(S(=O)(=O)N2CCOCC2)CC1 | 118% (inactive) |
| CCCSc1oc(-c2cccs2)nc1S(=O)(=O)c1ccc(C)cc1 | 39% (inactive) |
| CCOC(=O)c1cnc2c(ccc3ccccc32)c1Nc1ccc(Cl)cc1 | 30% (inactive) |
| Cc1ccc(NCc2nc3ccccc3n2CCOc2ccccc2C)cc1 | -20% (active) |
| CCc1ccc(C2=C(C)C(N3CCC(C(=O)NCc4ccccc4)CC3)=NS2(=O)=O)cc1 | 67% (inactive) |
| COc1ccccc1NC(=O)c1sc2nc(C)c(C(=O)Nc3ccc(C)cc3C)c(-c3ccco3)c2c1N | 73% (inactive) |
| CC(C)C(=O)Nc1cccc(-c2nc3ccccc3o2)c1 | 103% (inactive) |
| O=C(NCc1ccccc1F)C(=O)NCC(c1ccc2c(c1)OCO2)N1CCOCC1 (centres undefined) | 71% (inactive) |

| Compound | survival |
| --- | --- |
| CC1(C(=O)O)CCC(C(=O)N2CCCCC2)C1(C)C (centres undefined) | 106% (inactive) |
| CCN(C(=O)c1cc2c(s1)-c1ccccc1OC2)c1cc(Cl)ccc1OC | 8% (active) |
| Cc1ccc(NC(=O)CSc2nc3nc(C)c(Cc4ccccc4)c(C)n3n2)cc1 | 47% (inactive) |
| COC(=O)c1ccccc1NC(=O)Cn1nc(C(F)(F)F)c2c1CCCC2 | -5% (active) |
| CC(C)c1ccc(NC(=O)c2cccc3c2C(=O)N(C2CCCCC2)C3)cc1 | 1% (active) |
| NCc1ccc2[nH]c(=O)[nH]c2c1 | 104% (inactive) |
| CC1=C(C(=O)Nc2ccccc2)C(c2ccncc2)n2nc(SCc3ccccc3F)nc2N1 (centres undefined) | 106% (inactive) |
| Fc1cccc(NCc2cccn2-c2nnc(N3CCOCC3)s2)c1 | 77% (inactive) |
| Cc1cc(C)cc(NCc2nnc3n2CCCCC3)c1 | 85% (inactive) |
| COc1cc(OC)c(NC(=O)Nc2cccc(OCc3cc(=O)n4ccccc4n3)c2)cc1Cl | 87% (inactive) |
| CCc1ccc(NC(=O)CN2CCN(C3CCCCC3)C(=O)C2=O)cc1 | 77% (inactive) |
| Cc1cccc(Cc2c(C)nc3nc(SCc4ccccc4F)nn3c2C)c1 | 91% (inactive) |
| Cc1cc(C)c(-c2n[nH]c3c2C(c2ccccc2F)N(CCO)C3=O)c(O)c1 (centres undefined) | 83% (inactive) |
| O=C(Nc1nc2ccc(F)cc2s1)c1nc(S(=O)(=O)Cc2ccccc2)ncc1Cl | 27% (inactive) |
| Cc1ccc2c(CC(=O)Nc3cccc(C(F)(F)F)c3)coc2c1 | 8% (active) |
| O=C(Nc1ccccc1Cl)c1sc2cccc(Cl)c2c1Cl | 72% (inactive) |
| Cc1nc(CC(=O)Nc2ccc(C)c(C)c2)cs1 | 80% (inactive) |
| CCOC(=O)c1cc(-c2ccc(OC)cc2)nn1Cc1ccccc1 | 10% (active) |
| COc1cccc(/C=N/n2c(N)nc3ccccc32)c1OC | 103% (inactive) |
| Cc1ccc(C)c(N2CCN(C(=O)NC3CCCCC3)CC2)c1 | 103% (inactive) |
| CCOC(=O)c1cc(-c2ccccc2)n(CCC(=O)NCCc2ccccc2)c1C | -2% (active) |
| COc1ccc(CCN2CC(C(=O)NCCc3ccc(C)cc3)CC2=O)cc1OC (centres undefined) | 60% (inactive) |
| CCOC(=O)C(C)Sc1nc(-c2ccccc2)ccc1C#N (centres undefined) | 107% (inactive) and 0% (active) |

| Compound | survival |
| --- | --- |
| Cn1cc(-c2cc3n(n2)CCC(=O)N3CCCC(=O)NCc2ccccc2)c2ccccc21 | 76% (inactive) |
| Cc1ccc(N(O)C(=O)Nc2ccccc2)cc1 | 119% (inactive) |
| O=C(/C=C(/O)c1cccnc1)C(F)(F)F | 86% (inactive) |
| COc1ccc(CCNC(=O)CCSCc2ccccc2Cl)cc1OC | 88% (inactive) |
| CCOc1cc(C2CC(=O)Nc3cc4c(cc32)OCCO4)ccc1O (centres undefined) | 78% (inactive) |
| CC(C)Oc1ccc(CNC(=O)Cc2ccc(NC(=O)N3CCSc4ncccc43)cc2)cc1 | 73% (inactive) |
| CCc1ccccc1NC(=O)CN1C(=O)COc2ccc(S(=O)(=O)Nc3ccccc3)cc21 | 64% (inactive) |
| Cc1cccc(OCC(=O)Nc2c(C(=O)N3CCN(c4ccccc4)CC3)oc3ccccc23)c1 | 86% (inactive) |
| Cc1c(Cl)cccc1NC(=O)Nc1nnc(N(C)C2CCCCC2)s1 | 111% (inactive) |
| CCOc1ccc(CCNC(=O)c2ccc3c(c2)nc2n3CCOC2)cc1OCC | 63% (inactive) |
| COC(=O)c1ccc(NC(=O)CCn2cccn2)cc1 | 88% (inactive) |
| COc1cccc(-n2ccnc2SCC(=O)Nc2c(C)cc(C)cc2C)c1 | 113% (inactive) |
| CN(C)c1ccc(CNC(=O)CN2C(=O)CCn3nc(-c4cn(C)c5ccccc45)cc32)cc1 | 53% (inactive) |
| Cc1ccc(S(=O)(=O)Nc2cccc(-c3ccc(N4CCC(C)CC4)nn3)c2)s1 | -3% (active) |
| COc1ccc(Nc2cc(C(=O)NCCCN(C)C3CCCCC3)c3ccccc3n2)cc1 | 99% (inactive) |
| COC(=O)c1ccc(Cn2c(SCC(=O)Nc3ccc(F)cc3)nc3ccccc32)cc1 | 55% (inactive) |
| Cc1ccc(NC(c2cccc(Cl)c2)c2nnc(-c3ccccc3)o2)cc1F (centres undefined) | 90% (inactive) |
| CSc1ccc(/C=C/c2nc3ccccc3n2S(=O)(=O)c2cccc(Cl)c2)cc1 | 66% (inactive) |
| CCCCOc1ccc(C2=NC(c3ccncc3)=Nc3ccc(Br)cc3N2)cc1 | -4% (active) |
| CCc1ccc(CNCc2c(C(=O)O)n(Cc3cccc(F)c3)c3cc(OC)ccc23)cc1 | 63% (inactive) |
| Cc1ccsc1CN(C(=O)c1ccc(OCC(C)C)cc1)C1CCS(=O)(=O)C1 (centres undefined) | 85% (inactive) |
| Cn1c(C(C(=O)NCC2CCCO2)N(C(=O)Cn2nnc3ccccc32)c2ccc3c(c2)OCO3)nc2ccccc21 (centres undefined) | 111% (inactive) |
| CC(=O)Nc1cccc(C(=O)NCc2ccc3c(c2)CCN3C(=O)c2ccccc2)c1 | 63% (inactive) |

| Compound | survival |
| --- | --- |
| COc1cc(C2c3c(-c4ccccc4O)n[nH]c3C(=O)N2Cc2ccco2)ccc1OCC(C)C (centres undefined) | 43% (inactive) |
| COc1cccc(/C=N/NC(=O)CSCc2ccccc2)c1O | 108% (inactive) |
| Cn1cc(-c2cc3n(n2)CCC(=O)N3CCCC(=O)Nc2ccccc2F)c2ccccc21 | 159% (inactive) |
| COc1ccc(-c2nc(SCC(=O)Nc3ccc4c(c3)OCO4)c(-c3ccc(F)cc3)[nH]2)cc1OC | 65% (inactive) |
| COc1cc(Cl)c(C)cc1NC(=O)CC(c1ccc(F)cc1)N1Cc2ccccc2C1=O (centres undefined) | -2% (active) |
| CC(=O)c1cccc(NC(=O)CN2C(=O)CCc3cc(S(=O)(=O)N4CCCCC4)ccc32)c1 | 82% (inactive) |
| Cc1ccc2[nH]c(=O)c3cc(C(=O)N(C)c4ccc(Br)cc4)sc3c2c1 | 81% (inactive) |
| O=C(CSc1ncccn1)NCCC1=CCCCC1 | 112% (inactive) |
| C=Cc1ccc(Cn2c(=O)cc(C)c3c(C)nn(C)c32)cc1 | 0% (active) |
| CCc1ccc(NC(=O)Cn2c(=O)n(Cc3ccco3)c(=O)c3oc4ccccc4c32)cc1 | 87% (inactive) |
| CCCSc1nc2sc3c(c2c(=O)n1-c1ccc(C)c(Cl)c1)CCN(C(C)=O)C3 | 87% (inactive) |
| COc1ccc(NC(=O)CSc2ncc3c(n2)-c2ccccc2N(Cc2ccc(C)cc2)S3(=O)=O)cc1Cl | 134% (inactive) |
| COc1cccc(Nc2sc(C(=O)c3ccc(F)cc3)c(N)c2C(=O)NCc2ccc(Cl)cc2)c1 | 0% (active) |
| O=C(CSc1ncc2c(n1)-c1ccccc1N(Cc1ccc(F)cc1)S2(=O)=O)NCCc1ccccc1 | 73% (inactive) |
| CCN(c1ccc(C)cc1C)S(=O)(=O)c1nnc(NC(=O)c2ccc(F)cc2)s1 | 20% (inactive) |
| Cc1ccc2ncc(C(=O)NCc3ccccc3Cl)c(=O)n2c1 | 93% (inactive) |
| O=C(Cc1ccccc1)Nc1c(C(=O)c2ccccc2)oc2ccccc12 | 7% (active) |
| CCOC(=O)C1CCN(C(=O)c2ccc3c(c2)N=C(CC)c2cc(C)ccc2S3)CC1 | 29% (inactive) |
| Cc1cc2c(cc1S(=O)(=O)NCc1ccc(F)cc1)OCC(=O)N2 | 82% (inactive) |
| CCN1CCN(CCCNC(=O)c2ccc3c(c2)sc2nc(-c4ccc(OC)cc4)cn23)CC1 | 82% (inactive) |
